Only some compounds are listed: those with a hit (about 8.1% of all), similar ones and a draw of the others.
Epigenetic reg: regulators of epigenetic silencing causing reporter derepression in mouse cells | murine LDR cells, GFP reporter derepression, 30 h | actives 0.2% (n = 280,000) | Potency, µM (series often up to 53.9 µM), actives largely listed as activators | AID 1865; also: nearly all actives have a fitted effect of over 60% in size
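Readout is the number of GFP-expressing murine LDR cells, counted by cytometry following washing. Cells were treated with compound for 30 h at 37 C; the stably integrated CMV-GFP locus is normally silent.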
RORgamma inh: blocks mouse ROR gamma transcriptional activity; AID 2551; Drosophila S2 Gal4-RORgamma UAS-luciferase reporter, 20 h; Potency, µM (doses to about 53.6 µM), usual class: inhibitors; P51450; actives 5.4% (n = 310,000); also: nearly all actives have a fitted effect of over 60% in size
Target sequence (P51450 whole entry, looked up, the tested form may be a part): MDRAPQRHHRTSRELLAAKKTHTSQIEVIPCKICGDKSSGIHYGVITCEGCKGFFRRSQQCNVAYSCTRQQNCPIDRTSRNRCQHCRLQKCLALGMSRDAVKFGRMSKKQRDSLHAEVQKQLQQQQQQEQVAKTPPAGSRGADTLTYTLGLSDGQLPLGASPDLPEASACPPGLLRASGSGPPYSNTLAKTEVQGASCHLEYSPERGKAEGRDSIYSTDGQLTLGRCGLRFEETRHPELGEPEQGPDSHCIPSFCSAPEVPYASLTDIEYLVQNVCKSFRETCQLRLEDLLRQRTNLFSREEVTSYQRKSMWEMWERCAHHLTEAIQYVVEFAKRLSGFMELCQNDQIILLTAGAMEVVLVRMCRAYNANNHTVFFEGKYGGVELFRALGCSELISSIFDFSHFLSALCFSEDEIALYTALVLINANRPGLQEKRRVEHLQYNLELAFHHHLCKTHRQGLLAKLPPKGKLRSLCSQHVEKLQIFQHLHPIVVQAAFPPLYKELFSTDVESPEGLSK
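Compounds are pin-transferred onto Drosophila Schneider cells expressing a copper-inducible Gal4–ROR gamma transactivation domain fusion. After 1 hr, copper sulfate is added to 700 uM final; luciferase is read 20 hr later.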
ClpP mod: qHTS Assay for Activators of ClpP; actives 1.9% (n = 340,000); ATP-dependent Clp protease proteolytic subunit (Bacillus subtilis (strain 168)), P80244; Potency, µM (highest dose often 57.5 µM); purified B. subtilis ClpP, FRET peptide cleavage, 20 min; AID 651965, 2013; active = well fitted falling curve with a large enough effect; inconclusive = small, poorly fitted or top-dose-only effect; inactive = no such curve, though single readings can be large or run the other way; also: the source files actives as falling curves though it sought activators and does not explain the sign; nearly all actives have a fitted effect of over 65% in size
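ClpP 10 microg/mL final, pH 8 Tris/KCl buffer with BSA, glycerol, Tween-20; compound pinned in; FRET-FV substrate; RT 20 min; Ex320/Em430; ΔFRET vs ADEP 5.8 microM, DMSO, no enzyme.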
VP16 counter: counter-screen for ROR gamma inhibitors: Gal4-VP16 reporter. actives 3.5% (n = 310,000). Drosophila S2 Gal4-VP16 UAS-luciferase, luminescence, 20 h. Potency, µM (series often up to 53.6 µM), most hits filed as inhibitors;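 also: Gal4-VP16 expression switched on by copper sulfate through the metallothionein promoter; nearly all actives have a fitted effect of over 50% in size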
Sfp inh: Sfp phosphopantetheinyl transferase inhibition; AID 1490; Biochemical Sfp PPTase activity, qHTS; actives 3.5% (n = 310,000); Potency, µM, most hits filed as inhibitors;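 also: the enzyme is Sfp with the accession as filed and its product quenches rhodamine fluorescence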
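Sfp 15 nM + cpd, 15 min RT; start w/ rhodamine-CoA 5 uM, BHQ-2-YbbR 12.5 uM (final); 50 mM Hepes pH 7.6, 10 mM MgCl2, 0.01% NP-40, 0.01% BSA; read 525/598 nm at 0 and 30 min.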
PINK1 modulator: modulators of PINK1 expression | PINK1 immunofluorescence, high-content cytometry, 24 h | Potency, µM (series often up to 76.6 µM), most hits filed as activators | actives 0.2% (n = 410,000) | AID 624263; active = well fitted activation curve with a large enough effect; inconclusive = small, poorly fitted or top-dose-only effect; cell line not stated here; also: nearly all actives have a fitted effect of over 65% in size
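Stable cell line, 250 cells/well, 12 h attachment; compounds pinned at 5 concentrations, 24 h; CCCP control. Fixed with nuclear dye, primary antibodies 12 h at 10 degrees C, secondary plus cell stain; laser-scanning cytometer read.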
Of the large screens only hits and unclear results are named; the others gave an inactive call. Unless noted, calls follow the shape of the dose curve; as a rule, active = well fitted curve in the direction sought with a large enough effect; inconclusive = small, poorly fitted or top-dose-only effect, or another doubt; inactive = no such curve, though single readings can be large; an effect the other way counts as inactive or inconclusive.

COc1ccc(C(=O)CSc2nnc(CCc3ccccc3)n2-c2ccccc2)cc1	Epigenetic reg inconclusive, RORgamma inh 16µM, VP16 counter inconclusive
Oc1ccc(/C=N/N2CCCCC2)c(O)c1O	Sfp inh 7.94µM (no result: Epigenetic reg, ClpP mod)
O=C(/C=C/c1ccc(Br)cc1)NC1CCCCCC1	none
CCN1CCc2c(C#N)c(N3CCOCC3)nc(N3CCOCC3)c2C1	RORgamma inh inconclusive, ClpP mod inconclusive
COC(=O)c1c(C)oc2c1cc(NS(=O)(=O)c1c(C)cc(C)cc1C)c1ccccc12	none (no result: RORgamma inh, VP16 counter, Sfp inh)
S=C(NCC1CCCO1)Nc1ccc(Cl)cc1 (stereo unspecified)	RORgamma inh 10µM, VP16 counter inconclusive
COc1cccc2[nH]c3c(Cl)ncnc3c12	ClpP mod 16µM, VP16 counter inconclusive
C=CCNc1nc(NCC)nc(N2CCOCC2)n1	RORgamma inh 2µM
COc1ccc(F)c(CN2CCOc3ccc(CN4CCC(O)(c5cccnc5)CC4)cc3C2)c1	none (no result: Epigenetic reg, RORgamma inh, ClpP mod, VP16 counter, Sfp inh)
C=CC(C1=CC(=O)C(OC)=CC1=O)c1ccc(OC)cc1 (stereo unspecified)	Sfp inh 39.8µM (no result: ClpP mod)
S=c1nc[nH]c2c1cnn2-c1ccccc1	RORgamma inh 3.5µM, VP16 counter 4µM, Sfp inh 18µM
Cc1cccc2sc(N)nc12	none (no result: Epigenetic reg, ClpP mod, Sfp inh, PINK1 modulator)
COC(=O)c1sc2cccc(F)c2c1S(=O)(=O)N1CCN(c2cccc(OC)c2)CC1	none (no result: RORgamma inh, VP16 counter, Sfp inh)
O=C(NC1CCCCCC1)c1cc2c(Cl)nc3ccccc3c2s1	none (no result: RORgamma inh, VP16 counter, Sfp inh)
COc1ccc(Cl)cc1NC(=O)C(C)N1Cc2ccccc2C1=O (stereo unspecified)	none (no result: RORgamma inh, VP16 counter, Sfp inh)
CCN(CC)CCNC(=O)c1ccc(-c2nc(CS(=O)(=O)c3ccc(C)cc3)c(C)o2)cc1	none (no result: RORgamma inh, VP16 counter, Sfp inh)
COc1cccc(C(=O)Nc2ccc3c(c2)C(=O)N(CC2CCCO2)C3=O)c1 (stereo unspecified)	none (no result: Epigenetic reg)
O=C(NCc1nc2ccccc2[nH]1)c1ccc([N+](=O)[O-])cc1	none
Cc1onc(-c2ccccc2Cl)c1C(=O)Nc1sc2c(c1C#N)CCC2	RORgamma inh inconclusive, VP16 counter inconclusive, Sfp inh 18µM (no result: PINK1 modulator)
Cc1c(Cl)cccc1NC(=O)Cn1nnc(-c2nc(-c3ccccc3)no2)c1N	none (no result: RORgamma inh, VP16 counter, Sfp inh)
Cn1cccc1/C=N\NC(=O)Cc1ccc(Br)c2ccccc12	RORgamma inh inconclusive, VP16 counter 11µM
COc1ccc(C)cc1N(C(=O)c1ccccc1)c1nc2ccccc2s1	none
S=C(NCC1CCCO1)Nc1ccc(Cl)cc1Cl (stereo unspecified)	RORgamma inh 16µM, VP16 counter inconclusive, Sfp inh inconclusive
CCC(C)(C)n1nnnc1C(C(C)C)N(Cc1cccnc1)Cc1ccco1 (stereo unspecified)	none
CCN(CC)CCN1C(=O)c2ccccc2NC1c1ccc(F)cc1 (stereo unspecified)	ClpP mod 32µM
CC(C)c1nc(Cl)c(C#N)c2c1COC(C)(C)C2	none
O=C(CCC1N=C2c3ccccc3N=C(SCc3ccccc3Cl)N2C1=O)N1CCN(c2ccccc2)CC1 (stereo unspecified)	none (no result: RORgamma inh, VP16 counter, Sfp inh)
Cc1ccc(NC(=S)N/N=C2\CC3CC=CC23)c(C)c1 (stereo unspecified)	Sfp inh 32µM
CC(=O)Nc1ccc(C(=O)Nc2nc(-c3ccccn3)cs2)cc1	RORgamma inh 7.94µM, Sfp inh 15.8µM
O=C(CCCN1C(=O)/C(=C/c2ccc(F)cc2)SC1=S)NCCCn1ccnc1	RORgamma inh 8.91µM, VP16 counter inconclusive (no result: Epigenetic reg)
COc1ccc(C(=O)c2c(C)c3ccccc3n2CC(O)CNC(C)C)cc1 (stereo unspecified)	RORgamma inh 7.9µM, VP16 counter 20µM, Sfp inh 32µM
CCN(CC)CCN1C(=O)c2ccccc2NC1c1ccc(C)cc1 (stereo unspecified)	ClpP mod 32µM
CCN1CCc2c(sc(NC(=O)Cc3ccccc3)c2C(N)=O)C1	none (no result: Epigenetic reg)
CC1CCN(S(=O)(=O)c2ccc3c(ccc(=O)n3CC(=O)NCc3ccccc3)c2)CC1	none (no result: RORgamma inh, VP16 counter, Sfp inh)
CCOC(=O)C1CCN(S(=O)(=O)c2ccc(-c3nc4ccccc4s3)s2)CC1	ClpP mod 25µM, PINK1 modulator inconclusive
COc1ccc(C2Nc3ccccc3C(=O)N2Cc2ccccc2)cc1CSc1ccccn1 (stereo unspecified)	ClpP mod 14µM
CC(C)C1Cc2c(sc3[nH]c(=S)n(Cc4ccccc4)c(=O)c23)CO1 (stereo unspecified)	RORgamma inh 0.45µM, VP16 counter 0.56µM
O=C(COc1cccc(Br)c1)N/N=C1\CCCc2ccccc21	none (no result: ClpP mod)
COc1cc(CNC(C)c2ccccc2)cc(Cl)c1OCC(=O)Nc1ccccc1 (stereo unspecified)	VP16 counter inconclusive, Sfp inh 56µM
CN(Cc1ccccc1)C1CCN(Cc2ccccc2[N+](=O)[O-])CC1	Sfp inh 79µM (no result: Epigenetic reg, ClpP mod)
Cc1ccc2oc(-c3ccc(C)c(NC(=O)COc4ccc(Cl)cc4)c3)nc2c1	none (no result: Epigenetic reg, RORgamma inh, VP16 counter, Sfp inh)
COc1cccc(-c2c(C(=O)N/N=C/c3ccncc3)nnn2-c2nonc2N)c1	none (no result: Epigenetic reg)
S=C(NCCN(C1CCCCC1)C1CCCC1)Nc1cccc(Cl)c1	RORgamma inh 18µM, VP16 counter inconclusive (no result: Epigenetic reg)
Cc1ccccc1Cn1c(-c2cccs2)nc2ccccc21	Epigenetic reg inconclusive, ClpP mod inconclusive (no result: RORgamma inh, VP16 counter, Sfp inh)
